Sampled rows, rich in hits. Any-hit rate of the full collection: about 0.84%.
S1P3 antagonist – S1P3 receptor antagonists, primary screen, cell-based; Sphingosine 1-phosphate receptor 3 (Homo sapiens), Q99500; CHO S1P3 NFAT-BLA reporter, FRET fluorescence, antagonist mode; inhibition, % at 4.98 µM; hit rate 0.27% among 170,000; AID 485, 2006;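 active = inhibition above the plate cutoff, the mean inhibition of test wells on that plate plus 3 SD, cut at about 28% in these data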;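 also: cells challenged with S1P at its EC80 of 0.8 µM; blue over green emission ratio from cleaved BLA substrate after 4 h stimulation; 0% = S1P-stimulated wells and 100% = unstimulated DMSO-only wells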
G6PDH CS – L. mesenteroides G6PDH inhibitors, counter-screen for G6PDH-coupled screening assays, biochemical, Leuconostoc mesenteroides enzyme. glucose-6-phosphate dehydrogenase [Leuconostoc mesenteroides]. Purified L. mesenteroides G6PDH, diaphorase/resazurin coupled fluorescence, 45 min. inhibition, % at 5 µM. hit rate 0.12% among 200,000. AID 1020, 2008; in the data active = inhibition above about 50%
TbHK1 inh – Trypanosoma brucei hexokinase 1 inhibitors, primary screen, biochemical, G6PDH-coupled NADH absorbance, MLSCN library | hexokinase 1 [Trypanosoma brucei] | recombinant TbHK1, G6PDH-coupled NADH A340 | inhibition, % at 10 µM | hit rate 0.11% among 220,000 | AID 1430, 2008;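 active = inhibition of 50% or more in the single-dose primary screen; inactive = inhibition below 50%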
p97 ATPase inh – inhibitors of human p97 ATPase, primary screen, biochemical. Transitional endoplasmic reticulum ATPase (Homo sapiens), P55072. recombinant p97 ATPase, Kinase-Glo ATP luminescence, 3 h. inhibition, % at 8 µM. hit rate 0.42% among 220,000; in the data active = inhibition above about 15%;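 also: 0% = DMSO vehicle and 100% = wells lacking enzyme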
Redox H2O2 prof – compounds producing H2O2 with reducing agent – biochemical, NIH compound library profiling, artefact control for MLSCN library redox annotation, primary screen. DTT-dependent redox cycling H2O2, phenol red/HRP absorbance; 100% = 100 µM peroxide control, 0% = buffer. activation, % at 10 µM. hit rate 0.03% among 200,000;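 active = activation of at least 50% relative to the plate's high and low controls in the primary single-dose screen; inactive = activation below 50%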;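 also: compound incubated with DTT at 0.8 mM final as the reducing agent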
* hit, by the source's call; / = no result given.

SMILES	S1P3 antagonist	G6PDH CS	TbHK1 inh	p97 ATPase inh	Redox H2O2 prof
COc1cccc(N2C(=O)C(CC(=O)Nc3ccc(F)cc3)N(C3CCCCC3)C2=O)c1 (configuration not stated)	103*	2	-2	1	3
O=c1c(-c2ccc(Cl)cc2)coc2c(CN3CCOCC3)c(O)ccc12	-8	-2	-20	8	2
CC(C)(C)c1cc[n+](C2=C([O-])c3ccccc3C(=O)/C2=N\S(=O)(=O)c2cccs2)cc1	1	/	-21	11	/
CC(C)CNC(=O)[C@H](Cc1ccccc1)NC(=O)c1ccco1	/	10	-1	-5	3
CCCC(c1nnnn1Cc1ccco1)N1CCN(c2cc(Cl)ccc2C)CC1 (configuration not stated)	60*	10	10	-4	0
CC(CN1CCOCC1)OC(=O)c1ccc(Br)cc1 (configuration not stated)	-32	57*	-3	3	-1
CCOC(=O)c1ccccc1NC(=O)Cn1c(-c2nonc2N)nc2ccccc21	56*	-49	4	-4	-1
O=C(Cc1ccccc1[N+](=O)[O-])NCc1ccc(Cl)cc1Cl	-16	24	7	-6	3
Cc1ccc(CNC(=O)CN2CCCC(C)C2)cc1 (configuration not stated)	/	2	-10	-5	3
Cc1cc(C)c(C(N)=O)c(Nc2cccc(Cl)c2C)n1	55*	-2	-5	3	1
Cc1c(C(=O)OCCOC(C)C)[nH]c2c1C(=O)CC(c1ccco1)C2 (configuration not stated)	54*	-22	-4	3	-1
Oc1ccc(/C=N/N2CCOCC2)c(O)c1O	-13	52*	-5	4	-1
CCCCOC(=O)c1[nH]c2c(c1C)C(=O)CC(c1cc(OC)c(OC)c(OC)c1)C2 (configuration not stated)	52*	-36	-4	-5	0
CCCC(=Nc1ccc(N)cc1)C1=C(O)C(C(=O)OC)C(C)(C)CC1=O (configuration not stated)	/	1	-6	15*	1
CCC(=O)N(C1=C(NC(C)C)C(=O)c2ccccc2C1=O)C(C)C	-26	55*	-4	1	-1
CC(C)N1CCC(N2CCN(Cc3ccc(C#CC(C)(C)O)s3)CC2CCO)CC1 (configuration not stated)	0	8	-4	2	1
O=C1C(Cl)=C(NCCN2CCCCC2)C(=O)c2ccccc21	-12	51*	-4	3	0
Cc1nc(-c2c(C(F)(F)F)noc2-c2ccc(O)cc2O)cs1	/	2	-12	-1	2
CC1=NN(c2ccccc2)C(=O)C1=C(C)C	5	9	-2	14	0
Cc1ccc2[nH]cc(C(=O)NCc3cccs3)c(=O)c2c1	/	-7	0	-5	0
CCOc1cc(S(=O)(=O)NCc2cccnc2)c(C)cc1C	-8	7	-2	2	0
ClCC1=Nc2cccc3cccc(c23)N1	5	/	-40	15*	/
CCCNc1nc2c(c(=O)n(C)c(=O)n2C)n1Cc1ccc(F)cc1	85*	2	4	-2	-1
CCN(CC)CCOc1ncnc2c1oc1ccccc12	-10	11	-6	2	-1
CC(C)=CC1C(C(=O)Nc2ccc(Br)cn2)C1(C)C (configuration not stated)	71*	7	1	-2	-1
Cc1cc(O)c(NC(=O)c2ccc(Br)o2)cc1C	8	-10	2	2	2
S=C(Nc1ccc2nc(-c3ccccn3)c(-c3ccccn3)nc2c1)N1CCOCC1	-8	53*	10	0	-1
CCCCN(CC)CCNC(=O)CN(C)S(=O)(=O)c1ccc2c(c1)c(=O)n(C)c(=O)n2C	-1	3	6	15*	-1
CCCOC(=O)c1ccc(Nc2cc(C)nc3ncnn23)cc1	13	3	-20	-12	-2
Cc1ccc(S(=O)(=O)c2c(N)n(CCCO)c3nc4ccccc4nc23)cc1	/	2	-22	-1	0

Screening results: PubChem, several laboratories
